Experimental data from PubChem BioAssay AID1159580 (chemical genetic matrix, 2015).
The whole screen tested about 5,500 compounds, of which about 2,000 (36%) were called active. About 18% were inconclusive and are not listed. No stated cut-off is given here; in the data, active means normalized growth mostly below about 0.91 (no sharp cut-off); inconclusive means no clear call, values can overlap the other calls; inactive means mostly above about 0.92. The list shows a part of the results.

Assay: chemical genetic growth profiling, strain panel (AID 1159580);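 further: tested at 20 µM; growth read once vehicle control cultures reached saturation at 30 °C; 1 = growth at the plate median or of vehicle wells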
Settings: growth OD

Measured: normalized growth

CC(=O)O[C@H]1CC[C@]2(C)C3CC(=O)[C@]4(C)C(C(C)=O)=CCC4C3CC[C@H]2C1 (stereo partly specified)
active: S. cerevisiae deletion strains, locus YDR392W, strain spt3, stronger effect = lower value 0.628 | S. cerevisiae deletion strains, locus YKR001C, strain vps1, stronger effect = lower value 0.897 | S. cerevisiae deletion strains, locus YLR418C, strain cdc73, stronger effect = lower value 0.839 | S. cerevisiae deletion strains, locus YNL071W, strain lat1, stronger effect = lower value 0.91
inactive: S. cerevisiae deletion strains, locus YAL021C, strain ccr4, stronger effect = lower value 1 | S. cerevisiae deletion strains, locus YAL026C, strain drs2, stronger effect = lower value 0.997 | S. cerevisiae deletion strains, locus YAL030W, strain snc1, stronger effect = lower value 1 | S. cerevisiae deletion strains, locus YBL061C, strain skt5, stronger effect = lower value 0.994 | S. cerevisiae deletion strains, locus YBR009C, strain hhf1, stronger effect = lower value 0.996 | S. cerevisiae deletion strains, locus YBR021W, strain FUR4, stronger effect = lower value 1 | S. cerevisiae deletion strains, locus YBR023C, strain chs3, stronger effect = lower value 0.995 | S. cerevisiae deletion strains, locus YBR171W, strain sec66, stronger effect = lower value 0.995 | S. cerevisiae deletion strains, locus YBR229C, strain ROT2, stronger effect = lower value 0.997 | S. cerevisiae deletion strains, locus YBR231C, strain swc5, stronger effect = lower value 1 | S. cerevisiae deletion strains, locus YBR279W, strain paf1, stronger effect = lower value 0.996 | S. cerevisiae deletion strains, locus YCL011C, strain gbp2, stronger effect = lower value 0.984 | S. cerevisiae deletion strains, locus YCL016C, strain dcc1, stronger effect = lower value 0.992 | S. cerevisiae deletion strains, locus YCL029C, strain bik1, stronger effect = lower value 0.987 | S. cerevisiae deletion strains, locus YCL061C, strain MRC1, stronger effect = lower value 0.994 | S. cerevisiae deletion strains, locus YCL069W, strain vba3, stronger effect = lower value 0.992 | S. cerevisiae deletion strains, locus YCR088W, strain abp1, stronger effect = lower value 0.987 | S. cerevisiae deletion strains, locus YDL005C, strain med2, stronger effect = lower value 0.984 | S. cerevisiae deletion strains, locus YDL035C, strain GPR1, stronger effect = lower value 0.956 | S. cerevisiae deletion strains, locus YDL040C, strain nat1, stronger effect = lower value 0.993 | S. cerevisiae deletion strains, locus YDL074C, strain BRE1, stronger effect = lower value 0.967 | S. cerevisiae deletion strains, locus YDL101C, strain DUN1, stronger effect = lower value 1 | S. cerevisiae deletion strains, locus YDL185W, strain tfp1, stronger effect = lower value 1.02 | S. cerevisiae deletion strains, locus YDL192W, strain arf1, stronger effect = lower value 0.978 | S. cerevisiae deletion strains, locus YDR001C, strain nth1, stronger effect = lower value 0.994 | S. cerevisiae deletion strains, locus YDR069C, strain doa4, stronger effect = lower value 1.02 | S. cerevisiae deletion strains, locus YDR101C, strain arx1, stronger effect = lower value 0.988 | S. cerevisiae deletion strains, locus YDR137W, strain rgp1, stronger effect = lower value 0.924 | S. cerevisiae deletion strains, locus YDR159W, strain sac3, stronger effect = lower value 0.921 | S. cerevisiae deletion strains, locus YDR162C, strain NBP2, stronger effect = lower value 0.987 | S. cerevisiae deletion strains, locus YDR195W, strain ref2 1 | S. cerevisiae deletion strains, locus YDR297W, strain sur2, stronger effect = lower value 0.998 | S. cerevisiae deletion strains, locus YDR318W, strain mcm21, stronger effect = lower value 0.988 | S. cerevisiae deletion strains, locus YDR334W, strain swr1, stronger effect = lower value 1.01 | S. cerevisiae deletion strains, locus YDR335W, strain msn5, stronger effect = lower value 1 | S. cerevisiae deletion strains, locus YDR388W, stronger effect = lower value 0.998 | S. cerevisiae deletion strains, locus YDR502C, strain sam2, stronger effect = lower value 0.978 | S. cerevisiae deletion strains, locus YEL003W, strain gim4, stronger effect = lower value 0.996 | S. cerevisiae deletion strains, locus YEL037C, strain rad23, stronger effect = lower value 1.01 | S. cerevisiae deletion strains, locus YEL061C, strain CIN8 (second series), stronger effect = lower value 1 | S. cerevisiae deletion strains, locus YEL061C, strain CIN8, stronger effect = lower value 0.993 | S. cerevisiae deletion strains, locus YER015W, strain faa2, stronger effect = lower value 1 | S. cerevisiae deletion strains, locus YER016W, strain bim1, stronger effect = lower value 0.994 | S. cerevisiae deletion strains, locus YER110C, stronger effect = lower value 1.01 | S. cerevisiae deletion strains, locus YER111C, strain swi4, stronger effect = lower value 1.01 | S. cerevisiae deletion strains, locus YER155C, strain BEM2 (second series), stronger effect = lower value 0.963 | S. cerevisiae deletion strains, locus YER155C, strain BEM2, stronger effect = lower value 0.983 | S. cerevisiae deletion strains, locus YER167W, strain BCK2, stronger effect = lower value 0.982 | S. cerevisiae deletion strains, locus YFR010W, strain ubp6, stronger effect = lower value 1 | S. cerevisiae deletion strains, locus YGL078C, strain dbp3, stronger effect = lower value 1.01 | S. cerevisiae deletion strains, locus YGL086W, strain mad1, stronger effect = lower value 0.968 | S. cerevisiae deletion strains, locus YGL167C, strain pmr1, stronger effect = lower value 0.985 | S. cerevisiae deletion strains, locus YGL173C, strain kem1, stronger effect = lower value 0.995 | S. cerevisiae deletion strains, locus YGL227W, strain vid30, stronger effect = lower value 0.996 | S. cerevisiae deletion strains, locus YGL240W, strain doc1, stronger effect = lower value 1.01 | S. cerevisiae deletion strains, locus YGL248W, strain PDE1, stronger effect = lower value 0.99 | S. cerevisiae deletion strains, locus YGL253W, strain hxk2, stronger effect = lower value 0.982 | S. cerevisiae deletion strains, locus YGR078C, strain PAC10, stronger effect = lower value 0.983 | S. cerevisiae deletion strains, locus YGR135W, strain pre9, stronger effect = lower value 1.01 | S. cerevisiae deletion strains, locus YGR229C, strain SMI1, stronger effect = lower value 0.995 | S. cerevisiae deletion strains, locus YGR252W, strain gcn5, stronger effect = lower value 1.05 | S. cerevisiae deletion strains, locus YHR013C, strain ard1, stronger effect = lower value 0.934 | S. cerevisiae deletion strains, locus YHR027C, strain rpn1, stronger effect = lower value 0.988 | S. cerevisiae deletion strains, locus YHR079C, strain IRE1 (second series), stronger effect = lower value 0.997 | S. cerevisiae deletion strains, locus YHR094C, strain hxt1, stronger effect = lower value 1 | S. cerevisiae deletion strains, locus YHR129C, strain ARP1, stronger effect = lower value 0.982 | S. cerevisiae deletion strains, locus YHR142W, strain chs7, stronger effect = lower value 0.972 | S. cerevisiae deletion strains, locus YHR200W, strain rpn10, stronger effect = lower value 1.01 | S. cerevisiae deletion strains, locus YIL066C, strain RNR3, stronger effect = lower value 0.98 | S. cerevisiae deletion strains, locus YIL073C, strain SPO22, stronger effect = lower value 1.03 | S. cerevisiae deletion strains, locus YIL125W, strain kgd1, stronger effect = lower value 0.989 | S. cerevisiae deletion strains, locus YIR030C, strain dcg1, stronger effect = lower value 0.998 | S. cerevisiae deletion strains, locus YJL092W, strain hpr5, stronger effect = lower value 0.988 | S. cerevisiae deletion strains, locus YJL095W, strain BCK1 (second series), stronger effect = lower value 0.997 | S. cerevisiae deletion strains, locus YJL095W, strain BCK1, stronger effect = lower value 1.02 | S. cerevisiae deletion strains, locus YJL115W, strain asf1, stronger effect = lower value 1 | S. cerevisiae deletion strains, locus YJL129C, strain trk1, stronger effect = lower value 1.01 | S. cerevisiae deletion strains, locus YJL134W, strain LCB3, stronger effect = lower value 0.988 | S. cerevisiae deletion strains, locus YJL154C, strain vps35, stronger effect = lower value 1 | S. cerevisiae deletion strains, locus YJL164C, strain tpk1, stronger effect = lower value 0.988 | S. cerevisiae deletion strains, locus YJL166W, strain qcr8, stronger effect = lower value 0.991 | S. cerevisiae deletion strains, locus YJL168C, strain set2, stronger effect = lower value 0.995 | S. cerevisiae deletion strains, locus YJL187C, strain SWE1 (second series), stronger effect = lower value 1.01 | S. cerevisiae deletion strains, locus YJR043C, strain POL32, stronger effect = lower value 1.01 | S. cerevisiae deletion strains, locus YKL009W, strain mrt4, stronger effect = lower value 0.965 | S. cerevisiae deletion strains, locus YKL068W, stronger effect = lower value 0.988 | S. cerevisiae deletion strains, locus YKL085W, strain MDH1 (second series), stronger effect = lower value 0.992 | S. cerevisiae deletion strains, locus YKL085W, strain MDH1, stronger effect = lower value 0.992 | S. cerevisiae deletion strains, locus YKL160W, strain elf1, stronger effect = lower value 0.996 | S. cerevisiae deletion strains, locus YKR026C, strain gcn3, stronger effect = lower value 0.972 | S. cerevisiae deletion strains, locus YKR091W, strain srl3, stronger effect = lower value 0.993 | S. cerevisiae deletion strains, locus YLL001W, strain dnm1, stronger effect = lower value 0.986 | S. cerevisiae deletion strains, locus YLL026W, stronger effect = lower value 0.994 | S. cerevisiae deletion strains, locus YLL041C, strain sdh2, stronger effect = lower value 0.991 | S. cerevisiae deletion strains, locus YLR027C, strain aat2, stronger effect = lower value 0.993 | S. cerevisiae deletion strains, locus YLR039C, strain RIC1, stronger effect = lower value 1 | S. cerevisiae deletion strains, locus YLR058C, strain SHM2, stronger effect = lower value 1.02 | S. cerevisiae deletion strains, locus YLR102C, strain apc9, stronger effect = lower value 1 | S. cerevisiae deletion strains, locus YLR221C, strain rsa3, stronger effect = lower value 0.978 | S. cerevisiae deletion strains, locus YLR258W, strain gsy2, stronger effect = lower value 1 | S. cerevisiae deletion strains, locus YLR262C, strain YPT6 (second series), stronger effect = lower value 0.961 | S. cerevisiae deletion strains, locus YLR262C, strain YPT6, stronger effect = lower value 0.944 | S. cerevisiae deletion strains, locus YLR268W, strain sec22, stronger effect = lower value 0.965 | S. cerevisiae deletion strains, locus YLR320W, strain mms22, stronger effect = lower value 0.922 | S. cerevisiae deletion strains, locus YLR330W, strain CHS5, stronger effect = lower value 0.969 | S. cerevisiae deletion strains, locus YLR342W, strain FKS1 (second series), stronger effect = lower value 0.947 | S. cerevisiae deletion strains, locus YLR342W, strain FKS1, stronger effect = lower value 0.976 | S. cerevisiae deletion strains, locus YLR357W, strain rsc2, stronger effect = lower value 1.01 | S. cerevisiae deletion strains, locus YLR370C, strain arc18, stronger effect = lower value 1.01 | S. cerevisiae deletion strains, locus YLR371W, strain rom2, stronger effect = lower value 1.02 | S. cerevisiae deletion strains, locus YLR384C, strain iki3, stronger effect = lower value 0.984 | S. cerevisiae deletion strains, locus YML016C, strain PPZ1, stronger effect = lower value 1 | S. cerevisiae deletion strains, locus YML032C, strain rad52, stronger effect = lower value 1 | S. cerevisiae deletion strains, locus YML120C, strain ndi1, stronger effect = lower value 1 | S. cerevisiae deletion strains, locus YML124C, strain tub3, stronger effect = lower value 1 | S. cerevisiae deletion strains, locus YMR058W, strain fet3, stronger effect = lower value 0.986 | S. cerevisiae deletion strains, locus YMR078C, strain ctf18, stronger effect = lower value 0.999 | S. cerevisiae deletion strains, locus YMR125W, strain sto1, stronger effect = lower value 1.01 | S. cerevisiae deletion strains, locus YMR129W, stronger effect = lower value 0.991 | S. cerevisiae deletion strains, locus YMR205C, strain PFK2, stronger effect = lower value 0.95 | S. cerevisiae deletion strains, locus YMR223W, strain ubp8, stronger effect = lower value 0.993 | S. cerevisiae deletion strains, locus YMR231W, strain pep5, stronger effect = lower value 1.01 | S. cerevisiae deletion strains, locus YMR307W, strain GAS1, stronger effect = lower value 0.97 | S. cerevisiae deletion strains, locus YNL067W, strain RPL9B, stronger effect = lower value 1.02 | S. cerevisiae deletion strains, locus YNL209W, strain ssb2, stronger effect = lower value 1.01 | S. cerevisiae deletion strains, locus YNL233W, strain BNI4, stronger effect = lower value 0.988 | S. cerevisiae deletion strains, locus YNL248C, strain rpa49, stronger effect = lower value 0.984 | S. cerevisiae deletion strains, locus YNL250W, strain rad50, stronger effect = lower value 1.01 | S. cerevisiae deletion strains, locus YNL271C, strain bni1, stronger effect = lower value 1.01 | S. cerevisiae deletion strains, locus YNL298W, strain CLA4, stronger effect = lower value 1 | S. cerevisiae deletion strains, locus YNL307C, strain MCK1, stronger effect = lower value 0.934 | S. cerevisiae deletion strains, locus YNL322C, strain KRE1 (second series), stronger effect = lower value 0.975 | S. cerevisiae deletion strains, locus YNR049C, strain mso1, stronger effect = lower value 0.99 | S. cerevisiae deletion strains, locus YNR052C, strain pop2, stronger effect = lower value 1.03 | S. cerevisiae deletion strains, locus YOL006C, strain TOP1, stronger effect = lower value 0.907 | S. cerevisiae deletion strains, locus YOL012C, strain htz1 1.19 | S. cerevisiae deletion strains, locus YOL147C, strain pex11, stronger effect = lower value 1 | S. cerevisiae deletion strains, locus YOR001W, strain rrp6, stronger effect = lower value 0.995 | S. cerevisiae deletion strains, locus YOR061W, strain CKA2, stronger effect = lower value 1 | S. cerevisiae deletion strains, locus YOR069W, strain VPS5, stronger effect = lower value 0.997 | S. cerevisiae deletion strains, locus YOR070C, strain gyp1, stronger effect = lower value 1.01 | S. cerevisiae deletion strains, locus YOR080W, strain dia2, stronger effect = lower value 1.01 | S. cerevisiae deletion strains, locus YOR083W, strain WHI5, stronger effect = lower value 1 | S. cerevisiae deletion strains, locus YOR106W, strain vam3, stronger effect = lower value 1.01 | S. cerevisiae deletion strains, locus YOR136W, strain idh2, stronger effect = lower value 0.984 | S. cerevisiae deletion strains, locus YOR144C, strain elg1, stronger effect = lower value 1 | S. cerevisiae deletion strains, locus YOR184W, strain ser1, stronger effect = lower value 0.893 | S. cerevisiae deletion strains, locus YOR265W, strain rbl2, stronger effect = lower value 1 | S. cerevisiae deletion strains, locus YOR270C, strain vph1, stronger effect = lower value 0.843 | S. cerevisiae deletion strains, locus YOR290C, strain snf2, stronger effect = lower value 0.996 | S. cerevisiae deletion strains, locus YOR316C, strain cot1, stronger effect = lower value 0.996 | S. cerevisiae deletion strains, locus YPL051W, strain arl3, stronger effect = lower value 0.998 | S. cerevisiae deletion strains, locus YPL078C, strain atp4, stronger effect = lower value 0.991 | S. cerevisiae deletion strains, locus YPL106C, strain sse1, stronger effect = lower value 0.976 | S. cerevisiae deletion strains, locus YPL240C, strain hsp82, stronger effect = lower value 0.995 | S. cerevisiae deletion strains, locus YPL241C, strain CIN2, stronger effect = lower value 0.988 | S. cerevisiae deletion strains, locus YPR119W, strain clb2, stronger effect = lower value 1 | S. cerevisiae deletion strains, locus YPR141C, strain kar3, stronger effect = lower value 1 | S. cerevisiae deletion strains, locus YPR163C, strain tif3, stronger effect = lower value 0.983 | S. cerevisiae deletion strains, locus YPR167C, strain met16, stronger effect = lower value 0.994 | S. cerevisiae deletion strains, strain wtn01, stronger effect = lower value 0.973 | S. cerevisiae strains, strain wild type, stronger effect = lower value 0.996
